Among the test systems are NCI-H23 lung; NCI-H226 lung; NCI-H322M lung; HOP-62 NSCLC; NCI-H460 lung; HOP-92 NSCLC; NCI-H522 lung; A549/ATCC NSCLC; 786-0 renal; COLO 205 colon; DU-145 prostate; MALME-3M melanoma; MDA-MB-231 breast; SF-268 CNS; SF-295 CNS; SF-539 CNS; M14 melanoma; K-562 leukemia; RXF 393 renal; UACC-257 melanoma.
What all share (assay): NCI-60 one-dose screen, 48 h (100 = growth as untreated, 0 = no growth, -100 = all killed)
Common to all, as to settings: 10 µM unless noted

Results on eight compounds are retold here after PubChem BioAssay (NCI).

About 83,000 compounds went through this panel and 20% of them were active in at least one assay; those are over-represented in the sample as a whole.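 Assay: single dose, 48 h. Readout: percent growth (0 = no net growth; negative = cell death). Active: <10.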 A number with no mark means an inactive call. Activity calls are given as the source filed them.

Regarding `Cn1c(=O)c2nc3c(=O)n(C)c(=O)n(C)c3nc2n(C)c1=O`, the growth in the test with NCI-H23 lung was 95.1%; with NCI-H226 lung, 107%; in the test with NCI-H322M lung, 101%; in the test on HOP-62 NSCLC it was 93%; in the test with NCI-H460 lung, 102%; with HOP-92 NSCLC it was 127%. Further, the growth in the test with NCI-H522 lung is 93.8%; in the test on A549/ATCC NSCLC, 126%; in the test on 786-0 renal it was 91.2%; with COLO 205 colon, 126%; with DU-145 prostate, 117%; in the test with MALME-3M melanoma, 120%. Also, the growth in the test with MDA-MB-231 breast was 109%; in the test with SF-268 CNS, 108%; in the test on SF-295 CNS, 107%; in the test with SF-539 CNS, 91.7%; in the test on M14 melanoma, 97%.

Turning to `O=C1C=C(c2ccccc2)C(O)(c2ccccc2)C1` (stereo not given), the growth with NCI-H23 lung was 99.1%; with NCI-H226 lung, 101%; in the test with NCI-H322M lung, 106%; in the test with HOP-62 NSCLC, 101%; in the test with NCI-H460 lung, 110%; in the test on HOP-92 NSCLC it was 163%. Moreover, the growth is 94% with NCI-H522 lung; 93.4% with A549/ATCC NSCLC; 99.1% in the test on 786-0 renal; 104% in the test on COLO 205 colon; 86.6% in the test on K-562 leukemia; 108% in the test with MALME-3M melanoma. The growth in the test on MDA-MB-231 breast was 92.5%; in the test with RXF 393 renal, 115%; in the test on SF-268 CNS, 103%; with SF-295 CNS it was 94.1%; in the test with SF-539 CNS, 104%; in the test on UACC-257 melanoma, 97.7%. In addition, the growth in the test with M14 melanoma was 95.5%.

In the case of `CCOC(=O)C(COS(C)(=O)=O)(COS(C)(=O)=O)C(=O)OCC`, the growth was 99.5% with NCI-H23 lung; 105% with NCI-H226 lung; 101% in the test on NCI-H322M lung; 98.1% in the test with HOP-62 NSCLC; 109% in the test with NCI-H460 lung; 86% in the test with HOP-92 NSCLC. Also, the growth in the test with NCI-H522 lung is 96%; with A549/ATCC NSCLC, 105%; with 786-0 renal it was 108%; in the test on COLO 205 colon it was 107%; in the test with K-562 leukemia it was 101%; with MALME-3M melanoma, 122%. Moreover, the growth is 109% in the test with MDA-MB-231 breast; 112% in the test on RXF 393 renal; 99% with SF-268 CNS; 111% with SF-295 CNS; 112% in the test on SF-539 CNS; 105% in the test on UACC-257 melanoma. For the same compound, in the test on M14 melanoma, the growth was 104%.

On to `C=CCOc1ccc(Cl)cc1Cl`, for which the growth in the test with NCI-H23 lung is 111%; in the test on NCI-H226 lung it was 104%; with NCI-H322M lung, 113%; in the test with HOP-62 NSCLC, 113%; in the test on NCI-H460 lung, 110%; in the test with HOP-92 NSCLC, 77.3%. For the same compound, the growth in the test on NCI-H522 lung is 108%; in the test on A549/ATCC NSCLC it was 109%; with 786-0 renal, 104%; in the test with COLO 205 colon it was 109%; in the test on K-562 leukemia it was 5.12% (active); with MALME-3M melanoma, 113%. The growth was 91.5% in the test on MDA-MB-231 breast; 132% in the test with RXF 393 renal; 104% with SF-268 CNS; 98.2% with SF-295 CNS; 96.8% in the test with SF-539 CNS; 115% in the test on UACC-257 melanoma. Moreover, the growth in the test with M14 melanoma is 101%.

In the case of `Nc1ncnc(Nc2ccccc2)n1`, the growth is 101% in the test on NCI-H23 lung; 104% with NCI-H226 lung; 104% in the test on NCI-H322M lung; 119% in the test with HOP-62 NSCLC; 107% in the test on NCI-H460 lung; 84.5% with HOP-92 NSCLC. For the same compound, the growth was 99.4% in the test with NCI-H522 lung; 104% in the test with A549/ATCC NSCLC; 110% with COLO 205 colon; 120% in the test on DU-145 prostate; 98.8% in the test with K-562 leukemia; 124% with MALME-3M melanoma. Also, the growth in the test on MDA-MB-231 breast is 115%; with RXF 393 renal it was 118%; in the test with SF-268 CNS, 112%; in the test with SF-295 CNS, 113%; with SF-539 CNS it was 108%; in the test on UACC-257 melanoma, 108%. Also, the growth with M14 melanoma is 106%.

On to `CCOP(=O)(OCC)/C(=C\N1C(=O)CC(=O)NC1=S)C(=O)OC`, for which the growth in the test on NCI-H23 lung is 97.9%; in the test with NCI-H226 lung it was 95.7%; in the test on NCI-H322M lung, 107%; with HOP-62 NSCLC, 88%; with NCI-H460 lung it was 103%; in the test on HOP-92 NSCLC it was 107%. Moreover, the growth in the test with NCI-H522 lung was 104%; in the test with A549/ATCC NSCLC, 99.7%; in the test on 786-0 renal it was 108%; in the test on COLO 205 colon, 99.5%; in the test with K-562 leukemia, 103%; in the test with MALME-3M melanoma, 102%. The growth was 93.6% in the test with MDA-MB-231 breast; 103% with RXF 393 renal; 101% in the test on SF-268 CNS; 102% in the test on SF-295 CNS; 109% with SF-539 CNS; 101% in the test with UACC-257 melanoma. In addition, the growth in the test with M14 melanoma was 99.2%.

As to `Cc1ccccc1CC(N)C(=O)O` (stereo not given), the growth was 98.2% with NCI-H23 lung; 115% with NCI-H226 lung; 98.6% in the test with NCI-H322M lung; 103% with HOP-62 NSCLC; 109% in the test on NCI-H460 lung; 92.3% in the test with HOP-92 NSCLC. Further, the growth with NCI-H522 lung is 112%; in the test with A549/ATCC NSCLC, 107%; in the test on 786-0 renal, 107%; with COLO 205 colon, 114%; in the test on K-562 leukemia, 115%; with MALME-3M melanoma, 116%. For the same compound, the growth is 116% with MDA-MB-231 breast; 137% in the test with RXF 393 renal; 101% with SF-268 CNS; 99.6% in the test with SF-295 CNS; 116% with SF-539 CNS; 109% in the test with UACC-257 melanoma. Besides, in the test with M14 melanoma, the growth was 100%.

For the compound `O=C1NC(=O)/C(=C\c2ccncc2)N1`, the growth in the test with NCI-H23 lung is 102%; with NCI-H226 lung it was 99.8%; in the test on NCI-H322M lung it was 107%; in the test with HOP-62 NSCLC, 94.2%; in the test with NCI-H460 lung, 102%; with HOP-92 NSCLC it was 85.7%. Further, the growth in the test on NCI-H522 lung is 94.7%; with A549/ATCC NSCLC it was 106%; in the test on 786-0 renal, 106%; in the test on COLO 205 colon it was 103%; in the test with K-562 leukemia, 117%; in the test on MALME-3M melanoma, 103%. Also, the growth in the test with MDA-MB-231 breast was 99.1%; with RXF 393 renal, 102%; in the test on SF-268 CNS it was 97.6%; in the test with SF-295 CNS, 104%; with SF-539 CNS, 92.7%; with UACC-257 melanoma, 97.7%. Moreover, the growth with M14 melanoma was 92.6%.
